High-throughput results from PubChem BioAssay.
SARS PLP yeast: SARS-CoV PLP inhibition in yeast; S. cerevisiae expressing SARS-CoV PLpro, growth rescue; Potency, µM (doses to about 32.9 µM), for the others: at the highest dose activity, positive = growth rescue, hits mostly activators; 0.19% of 330,000 active; AID 485353; calls by dose curve; also: potency is read from the fitted curve at half-maximal effect; 0% is about no effect; nearly all actives have a fitted effect of over 55% in size
AMA1 RON2 block: disrupts binding of P. falciparum AMA1 to RON2. AlphaScreen AMA1-biotinylated RON2 peptide binding. Potency, µM (series often up to 58.2 µM), inactives show at the highest dose activity change, negative = inhibition, actives largely listed as inhibitors. AID 720542. 0.2% of 360,000 active;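 also: potency is read from the fitted curve at half-maximal effect; 0% = vehicle wells and -100% = peptide control; nearly all actives have a fitted effect of over 45% in size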
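AMA1 (3D7) with his tag at 25 nM final met compounds first, then biotinylated RON2 peptide at 25 nM; detection used donor plus acceptor beads, 10 µg/mL apiece, read by AlphaScreen after 30 min at room temperature.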
AmpC detergent: blocks E. coli AmpC beta-lactamase in detergent assay; 0.041% of 370,000 active; AmpC hydrolysis of nitrocefin, absorbance 480 nm, 0.01% Triton; Potency, µM (highest dose often 114 µM), without a hit: at the highest dose activity change, negative = inhibition, hits mostly inhibitors; P00811;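 also: potency is read from the fitted curve at half-maximal effect; 0% = no-compound wells and -100% = no-enzyme wells; nearly all actives have a fitted effect of over 25% in size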
Target sequence (P00811 whole entry, looked up): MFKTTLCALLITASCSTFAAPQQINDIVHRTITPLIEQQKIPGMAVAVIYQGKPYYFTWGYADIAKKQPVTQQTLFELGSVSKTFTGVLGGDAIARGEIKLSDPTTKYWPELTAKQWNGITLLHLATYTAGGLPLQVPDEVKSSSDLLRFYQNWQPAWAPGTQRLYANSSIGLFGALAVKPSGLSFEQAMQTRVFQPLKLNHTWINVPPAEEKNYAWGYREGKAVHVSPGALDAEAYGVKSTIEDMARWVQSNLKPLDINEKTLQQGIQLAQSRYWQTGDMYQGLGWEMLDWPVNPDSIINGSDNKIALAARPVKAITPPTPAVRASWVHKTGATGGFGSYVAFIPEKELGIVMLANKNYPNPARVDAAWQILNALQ
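AmpC (5.3 nM in the dispensed reagent) in 20 mM phosphate pH 7.0 with 0.01% (detergent screen) or 0.0001% Triton X-100 was preincubated with compounds for 15 min at room temperature. Nitrocefin was then added from an 800 uM solution, and hydrolysis was followed at 480 nm.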
Shiga toxin inh: inhibitors of Shiga toxin in Vero cells | inhibition, % at 38.7 µM | Vero cells, Shiga toxin protein synthesis inhibition reporter | AID 2315 | 9.2% of 290,000 active; in the data active = inhibition mostly above about 28%, no sharp cut-off; inactive = mostly below about 43%; also: 0% is about no effect
Cycloheximide cs: affects cycloheximide protein synthesis inhibition readout, counter-screen. cell reporter, cycloheximide protein synthesis inhibition counterscreen. max response, %. 12% of 300,000 active. AID 2314; in the data active = max response mostly above about 13%, no sharp cut-off; inactive = mostly below about 14%; also: read at 38.3 µM for the half of the compounds with a filed dose; 0% is about no effect
AmpC no deterg: blocks E. coli AmpC beta-lactamase in detergent-free assay. AmpC nitrocefin hydrolysis, absorbance 480 nm, 0.0001% Triton. Potency, µM (series often up to 57.1 µM), without a hit: at the highest dose activity change, negative = inhibition, usual class: inhibitors. 0.52% of 330,000 active. AID 485341;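 also: potency is read from the fitted curve at half-maximal effect; plate controls were no compound for no effect and no enzyme for full effect; nearly all actives have a fitted effect of over 20% in size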
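20 mM phosphate pH 7.0 + 0.01% (detergent screen) or 0.0001% Triton X-100; 5.3 nM AmpC reagent; cpd preinc 15 min RT; nitrocefin (800 uM stock) to start; A480 q20 s × 4 min; Activity was normalised to no-enzyme and no-compound control wells.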
Active calls of the source: *; ? = inconclusive; · = no result given; [ ] = another dose, or the depositor's remark. Shown is part of a subset that was picked to be rich in hits. Unless noted, calls follow the shape of the dose curve; as a rule, active = well fitted curve in the direction sought with a large enough effect; inconclusive = small, poorly fitted or top-dose-only effect, or another doubt; inactive = no such curve, though single readings can be large; an effect the other way counts as inactive or inconclusive.

SMILES | SARS PLP yeast | AMA1 RON2 block | AmpC detergent | Shiga toxin inh | Cycloheximide cs | AmpC no deterg
Cc1cc(C)n(CCc2nc(-c3cccs3)cs2)n1 | 23% | 8% | -4% | 40* | 12 | -8%
CCn1cc(CNC(=O)c2cc(-c3cc(OC)ccc3OC)nc3ccccc23)c(C)n1 | -6% | -2% | 2% | -10 | -4 | 141%
C[n+]1cccc2ccc3c(c21)OC(N)=C(C#N)C3c1ccccc1 (stereo not given) | 1% | 13% | -7% | 11 | -3 | -5%
CCSc1nnc(NC(=O)c2cc(C)nc3ccccc23)s1 | 5% | -7% | ? | -15 | -4 | -23%
C=CCn1c(C)cc(C(=O)CSc2n[nH]c(N)n2)c1C | 0% | -19% | ? | 98 | 28* | -15%
COc1cccc(C=Nc2ccccc2C(=O)Nc2nccs2)c1OC | -5% | 6% | 4% | -6 | 6 | -9%
O=C(N/N=C/C(Cl)=C/c1ccccc1)c1ccccn1 | -4% | 88% | 0% | 76* | 33* | -13%
CC(/C=N/NC(=O)c1nnn(-c2nonc2N)c1C(C)C)=C\c1ccco1 | 0% | 44% | -5% | 5 | 40* | -26%
Cc1ccccc1NC(=O)c1ccccn1 | 0% | 60% | 2% | 57* | 29* | -13%
Cc1ccc(-n2c(C)cc(C(=O)CSc3n[nH]c(N)n3)c2C)cc1 | -5% | -1% | -5% | 54 | 10.0* | -27%
COC(=O)c1ccsc1NC(=O)c1ccc(Cl)s1 | -1% | 7% | 6% | -8 | -4 | -20%
Nc1n[nH]c(N)c1N=Nc1ccc2c(c1)OCO2 | -1% | 23% | -3% | 97* | 36* | -13%
Nc1nc(SCC(=O)c2cc(F)ccc2F)n[nH]1 | -4% | 7% | -7% | -1 | 3 | -46%
Oc1c(CN2CCOCC2)cc(CN2CCOCC2)c(O)c1O | · | 11µM* | · | · | · | ·
COc1ccc2oc(C(=O)N(C)Cc3ccc4c(c3)OCCO4)c(C)c2c1 | -1% | 11% | -9% | · | · | 7%
O=C(N/N=C/C=C/c1ccccc1)c1ccccn1 | -3% | 65% | 3% | 68* | 55* | -20%
Cc1cccc(OCCOC(=O)c2ccc(F)c(S(=O)(=O)N3CCOCC3)c2)c1 | 8% | 14% | -3% | · | · | 5%
O=C(N/N=C/C(Br)=C/c1ccccc1)c1cnccn1 | -5% | 39% | 2% | 99* | 50* | -13%
COCCn1c(=NC(=O)c2cc(Cl)sc2Cl)sc2cc(S(N)(=O)=O)ccc21 | -28% | -21% | ? | -14 | -3 | -31%
CCOC(=O)[C@]12Cc3cc4ccccc4cc3[C@H]1N(Cc1ccccc1)C(=O)c1ccccc12 | · | -10% | · | · | · | ·
CCCc1ccc2oc(C(=O)N(Cc3nccn3C)C(C)C)c(C)c2c1 | 3% | 11% | -14% | 35* | 21* | 138%
CCOc1ccc(N2CC(NC(=O)c3ccc(S(=O)(=O)N4CCCC4)cc3)CC2=O)cc1 (stereo not given) | · | · | 0% | · | · | ·
CC(NC(N)=O)C(=O)NCC(=O)OCc1ccccc1 (stereo not given) | 1% | -2% | -16% | -9 | 2 | -26%
CC(C)C(=O)Nc1cccc(C(=O)Nc2nnc(C(C)C)s2)c1 | 9% | 0% | ? | 92* | 42* | -21%
Cc1ccc(NC(=O)Nc2ccc(F)c(Cl)c2)cc1 | -2% | 2% | -6% | 82* | 30* | -18%[2.29 µM]
SMILES | SARS PLP yeast | AMA1 RON2 block | AmpC detergent | Shiga toxin inh | Cycloheximide cs | AmpC no deterg
O=C(CSc1ccccn1)N/N=C/C=C/c1ccccc1 | -25% | 30% | -3% | 90* | 32* | -25%
Cc1c(C(=O)N(Cc2nccn2C)C(C)C)oc2c(F)cccc12 | -1% | -1% | 3% | 2 | 18 | 7%
Cc1cc(C)n(CCc2nc(-c3ccc(-c4ccccc4)cc3)cs2)n1 | -1% | 14% | -1% | 88* | 58* | 48%
O=C(Nc1ccccn1)c1sc2cccc(F)c2c1Cl | -2% | -10% | 3% | 11 | 14 | -34%
COC(=O)c1ccccc1S(=O)(=O)N(CCCO)Cc1cc2c(C)ccc(C)c2[nH]c1=O | -1% | 2% | ? | -7 | -5 | 159%
CSc1ccccc1NC(=O)c1ccc(Cl)s1 | -16% | 4% | 5% | 49 | 30* | -24%
COc1ccc(NC(=O)NCCCN2CCN(c3cc(C)ccc3C)CC2)cc1 | -3% | -18% | ? | 6 | -5 | 30%
CSc1ccccc1NC(=O)c1cccnc1 | -3% | -4% | 0% | 11 | 15* | -18%
CCN(CC(=O)Nc1cccc(OC)c1)CC(=O)Nc1ccc(Br)c(C)c1 | -5% | 2% | 8% | 3 | -3 | 87%
O=C(Nc1cccnc1)c1sc2cccc(F)c2c1Cl | -2% | 0% | -2% | 47* | 38* | -15%
CCc1nnc(NC(=O)c2nc(Cl)ccc2Cl)s1 | 2% | -9% | -11% | -7 | 2 | 4%
O=C(C(=O)N1CCN(c2ccc(F)cc2)CC1)N1CCCCC1 | 0% | 9% | 0% | -6 | 1 | 0%
O=C(Nc1nccs1)c1ccccc1N=Cc1ccccc1 | 19% | 19% | -1% | 48* | 25* | -37%
CCCC(O)c1nc2ccccc2n1Cc1ccccc1OC (stereo not given) | · | · | -3% | · | · | ·
COc1ccc(C(=O)NC2CCCc3c2cnn3-c2cc(F)cc(F)c2)c(OC)n1 (stereo not given) | 0% | 15% | -14% | -4 | 7 | 36%
CC(/C=N/NC(=O)c1ccccn1)=C\c1ccco1 | -2% | 14% | 11% | 94* | 33* | -9%
N#C/C(=C\c1cccs1)C(=O)NCc1ccccc1 | 13% | 5% | 1% | 27 | 13 | -32%
CSc1ccccc1NC(=O)c1ccccn1 | -1% | 54% | 8% | 45* | 18* | -10%
C/C=C(\C)C(=O)N[C@@H](C)CN1C2=NC[C@H](C(C)C)N2C[C@H]1Cc1ccc(OC)cc1 | 1% | -2% | -1% | -10 | -4 | 53%
CCCOc1ccc(C2NC(=S)NC(c3ccccc3)=C2C(=O)Nc2ccc(C)cc2)cc1OC (stereo not given) | 7% | 10% | 6% | 0 | 13 | -16%
O=C(N/N=C/C=C/c1ccco1)c1cccnc1 | -13% | -16% | 6% | -8 | -3 | -31%
Cc1ccc(C)c2sc(N)nc12 | -1% | 0% | -3% | 1 | -3 | -5%
CSc1ccccc1NC(=O)c1ccco1 | -3% | 3% | ? | 2 | -2 | -16%
CC1Oc2ccccc2OC1C(=O)Nc1nccs1 (stereo not given) | 1% | -3% | 7% | 25 | 18* | -9%
CCOC(=O)c1snc2c(=O)[nH]cnc12 | 3% | 8% | -5% | -6 | -4 | -6%
O=C(N/N=C/C=C\c1cccc([N+](=O)[O-])c1)c1ccccn1 | 7% | 37% | -1% | -7 | 7 | -11%
